# Source: PubChem BioAssay
# BAZ2B block: blocks human BAZ2B | Q9UIF8 | AlphaScreen BAZ2B-H3K14Ac peptide displacement | Potency, µM (titrated, usually from 114 µM), without a hit: at the highest dose activity change, negative = inhibition, usual class: inhibitors | 360,000 compounds, 4.4% hits; further: on the % scale 0 is the no-effect control and ±100 the full control effect; nearly all actives have a fitted effect of over 60% in size
#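 BAZ2B (50 nM) with biotin-H3(5-23)K14Ac peptide (50 nM) in PBS pH 7.4, 0.01% Tween-20, preformed 30 min, then compound 30 min at room temperature; top concentration 110uM. AlphaScreen streptavidin donor/nickel chelate acceptor beads (10 ug/mL final), 20 min dark, signal read.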
# G9a block: inhibitors of human histone lysine methyltransferase G9a. Q96KQ7. 350,000 compounds, 8.8% hits. Potency, µM (doses to about 102 µM), inactives show top-dose activity, negative = inhibition, most hits filed as inhibitors. G9a H3K9 monomethylation, AlphaScreen, 2 h. AID 504332; further: on the % scale 0 is the no-effect control and ±100 the full control effect; nearly all actives have a fitted effect of over 75% in size
# Target sequence (Q96KQ7 913-1193 limits assumed): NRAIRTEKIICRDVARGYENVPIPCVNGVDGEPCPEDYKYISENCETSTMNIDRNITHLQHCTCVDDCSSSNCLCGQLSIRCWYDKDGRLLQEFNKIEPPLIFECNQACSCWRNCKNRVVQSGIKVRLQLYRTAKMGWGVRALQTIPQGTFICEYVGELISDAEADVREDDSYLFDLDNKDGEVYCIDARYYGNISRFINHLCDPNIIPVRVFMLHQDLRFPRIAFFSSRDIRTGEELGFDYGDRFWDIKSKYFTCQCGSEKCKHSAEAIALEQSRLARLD
#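 Quantitative HTS format: methyltransferase activity on a biotin-tagged H3K9 peptide is measured by AlphaScreen, using a rabbit anti-monomethyl-H3K9 antibody with streptavidin donor and anti-IgG acceptor beads. Final levels are 20 nM enzyme, 500 nM peptide, 20 uM SAM; 2 h RT.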
# VDR inhibitor: vitamin D3 receptor (human) inhibition | VDR-SRC2-3 peptide fluorescence polarization, 2 h | Potency, µM, without a hit: max response, negative = inhibition, hits mostly inhibitors | 400,000 compounds, 0.93% hits | AID 504847; further: on the % scale 0 is the no-effect control and ±100 the full control effect
#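 Measured by FP: displacement of SRC2-3 coactivator peptide from VDR by library compounds, following a two-hour ambient incubation.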
# JMJD2A Tudor inh: JMJD2A Tudor domain (human) inhibition | Potency, µM (titrated, usually from 114 µM), without a hit: at the highest dose activity change, negative = inhibition, actives largely listed as inhibitors | O75164 | AlphaScreen JMJD2A-Tudor / H3K4me3 peptide binding | 390,000 compounds, 4.4% hits; further: on the % scale 0 is the no-effect control and ±100 the full control effect; nearly all actives have a fitted effect of over 50% in size
# HP1b chromo inh: blocks HP1-beta chromodomain binding to methylated histone tails; P83916; AlphaScreen HP1-beta / biotin-H3K9me3 peptide binding; Potency, µM (top dose mostly 114 µM), inactives show at the top dose activity change, negative = inhibition, most hits filed as inhibitors; 390,000 compounds, 0.56% hits; AID 540317; further: nearly all actives have a fitted effect of over 70% in size
# Target sequence (P83916 whole entry, looked up): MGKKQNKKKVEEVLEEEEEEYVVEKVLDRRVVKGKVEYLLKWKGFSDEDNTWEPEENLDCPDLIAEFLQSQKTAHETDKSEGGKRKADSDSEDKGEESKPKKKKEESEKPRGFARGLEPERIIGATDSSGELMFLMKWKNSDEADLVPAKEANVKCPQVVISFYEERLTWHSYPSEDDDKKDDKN
#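 HP1-beta protein (50 nM final) preincubated 30 min at room temperature with biotinylated H3(1-18)K9me3 peptide (50 nM) in PBS pH 7.4, 0.01% Tween-20, then compound added for 30 min. AlphaScreen streptavidin donor/nickel chelate acceptor beads (10 ug/mL final), 30 min dark, luminescence read.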
# PLK1 PBD block: PLK1 (human) polo-box domain binding inhibition. Plk1 PBD binding of FITC phosphopeptide, fluorescence polarization. Potency, µM, for inactives: max response, negative = inhibition, actives largely listed as inhibitors. 360,000 compounds, 2.8% hits. AID 720504. P53350; further: series mostly up to about 57 µM; on the % scale 0 is the no-effect control and ±100 the full control effect; nearly all actives have a fitted effect of over 65% in size
# * hit, by the source's call; ? = inconclusive; nt = no result given; [ ] = remark or other dose. Only some compounds are listed: those with a hit (about 11% of all), similar ones and a draw of the others. The call rests on the fitted dose curve; in most records, active means well fitted curve in the direction sought with a large enough effect; inconclusive means small, poorly fitted or top-dose-only effect, or another doubt; inactive means no such curve, though single readings can be large; an effect the other way counts as inactive or inconclusive. Potency means the concentration at half of the fitted maximal effect.
SMILES,BAZ2B block,G9a block,VDR inhibitor,JMJD2A Tudor inh,HP1b chromo inh,PLK1 PBD block
CC1(Oc2cccc(C#N)c2)CCN(Cc2csc3ccccc23)C1 (stereo not drawn),nt,nt,nt,nt,nt,-5%
c1ccc2c(c1)CCCN2Cc1nnnn1CC1CCCO1 (stereo not drawn),-25%,?,1%,-9%,41%,-27%
Cc1[nH]c2ccc(C(=O)N3CCCCC3)cc2c1C,-8%,-6%,15%,-26%,16%,-2%
CSCCC(NC(=O)c1cccc(C)c1)C(=O)OCC(=O)Nc1c(C)nn(-c2ccccc2)c1C (stereo not drawn),18%,23%[12.7 µM],1%,-33%,1%,-5%
COc1cc(C(=O)NC2CCN(Cc3ccccc3)CC2)cc(Cl)c1OC,9%,-2%[2.33 µM],18%,-20%,32%,-1%
Cc1onc(-c2ccccc2)c1-c1n[nH]c(=S)n1-c1ccccc1,nt,nt,9%,63µM*,-21%,0%
O=C(O)c1[nH]c2ccccc2c1C(c1ccccc1)c1c(C(=O)O)[nH]c2ccccc12,-33%,-50%,?,-13%,19%,27µM*
COC(=O)c1ccc(NC(=S)NC2CCCCC2)cc1,-2%,nt,13%,-11%,23%,-7%
COc1ccc2nc(NC(=O)C3CC(=O)N(c4ccc5c(c4)OCCO5)C3)sc2c1 (stereo not drawn),-11%,40µM*,-26%,-32%,0%,-11%
O=C(NCCN1CCc2ccccc2C1)C1CCN(S(=O)(=O)N2CCCCC2)CC1,?,50µM*,6%,?,1%,-5%
N#Cc1c(NCCO)nc(NCc2ccccc2)c2c1CCN(Cc1ccccc1)C2,45µM*,?,2%,?,-19%,?
O=C(CNS(=O)(=O)c1cccs1)N1CCN(c2cccc(C(F)(F)F)c2)CC1,2%,-5%[59 µM],15%,-8%,29%[57 µM],nt
COc1ccc(N2CC(C(=O)N[C@@H](C)C(=O)N[C@H](CO)c3ccccc3)CC2=O)cc1 (stereo partly drawn),-25%,5.6µM*,-9%,-5%,32%,-5%
O=C(NCCCn1ccnc1)/C(=C\c1ccc(Br)cc1)NC(=O)c1ccccc1,-37%,21%,?,?,11%,11µM*
CCOc1cc(-c2nnc(SCC(=O)NCc3ccccc3)nc2-c2ccc(OC)c(OCC)c2)ccc1OC,50µM*,7.9µM*,1%,?,7%,nt
Cc1ccc(S(=O)(=O)NCCC(=O)OCC(=O)N2CCCC2=O)cc1C,-4%,-3%,1%,-2%,25%,-4%
Cc1ccc(SCCC(=O)OC(C(=O)NC(N)=O)C(C)C)cc1 (stereo not drawn),2%,?,?,11µM*,-13%,?
C=C[C@@]1(C)CC[C@H]2C(=CC[C@@H]3[C@]2(C)CCC[C@@]3(C)C(=O)O)C1,nt,nt,-8%,nt,nt,nt
COc1ccc(C(=O)Nc2sc3c(c2C#N)CCN(C(C)=O)C3)cc1,nt,50µM*,-3%,-7%,32%,-3%
O=Nc1c(-c2c(O)[nH]c3cc(Br)ccc23)[nH]c2ccccc12,4µM*,8.4µM*,-28%,3.2µM*,4µM*,-3%
COc1cccc(-c2nc(C(N)=O)c3c(n2)n(-c2ccc4c(c2)OCO4)c(=O)n3C)c1OC,-8%,5%[59 µM],9%,-18%,17%[57 µM],nt
Clc1ccc(/C=N/N2CCCCC2)cc1,-38%,-36%[59 µM],-14%,50µM*,-12%,-2%
Cc1ccccc1-c1cc(C(=O)NCc2ccc3c(c2)OCO3)n(CC2CC(c3cccnc3)=NO2)n1 (stereo not drawn),-9%,11%[0.501 µM],-4%,-26%,20%,-1%
CS(=O)(=O)C1=NSC2=NC(=O)/C(=C\c3ccc(OS(=O)(=O)c4ccccc4)cc3)C(=N)N21,50µM*,nt,35µM*,?,-10%,30µM*
CN(C)c1ccc(/C=N/n2c(-c3ccccc3Br)n[nH]c2=S)cc1,?,0.71µM*,-16%,14µM*,-19%,-20%
SMILES,BAZ2B block,G9a block,VDR inhibitor,JMJD2A Tudor inh,HP1b chromo inh,PLK1 PBD block
CC(C)CCn1c(=S)[nH]c2ncccc2c1=O,5%,12%,4%,?,41%,-4%
Cc1ccc2nc(NC(=O)c3ccc(N4C(=O)CCC4=O)cc3)sc2c1,?,11µM*,1%,-25%,32%,-23%
O=C(/C=C/c1ccccc1)NC(=S)NNC(=O)c1ccco1,-1%,10µM*,-13%,-5%,15%,-17%
O=C1c2ccccc2C(=O)C1Cc1cccc2ccccc12,?,50µM*,?,?,-30%,6.7µM*
Cc1ccnc2nc(C(=O)Nc3nc(-c4ccccn4)cs3)nn12,3.2µM*,20%[12.7 µM],-11%,22µM*,59%,-30%
Cc1ccc(N2CC(c3nc(-c4ccc(Cl)cc4)no3)CC2=O)cc1F (stereo not drawn),-3%,4%[59 µM],13%,-10%,41%,nt
O/N=C1\CCCc2c1nc(-c1ccccc1F)n2O,50µM*,22µM*,-1%,32µM*,-2%,3%
COc1ccc(OC)c(NC(=O)CSc2nnc(CNC(=O)c3cccs3)o2)c1,-13%,-12%,4%,-1%,51%,-20%
CCn1c(-c2cc(Br)ccc2O)n[nH]c1=S,nt,nt,-15%,13µM*,21%,-18%
O=C(Nc1cc2c(cc1C(=O)O)OCCCO2)c1ccc(F)cc1F,-3%,2%,5%,-15%[57.1 µM],17%,-20%
CCOC(=O)C1C(=O)CC(=O)C(C(=O)OCC)C1c1ccc(O)cc1 (stereo not drawn),nt,nt,nt,nt,nt,-3%
CC(=O)c1cccc(NC(=O)c2ccc(Br)o2)c1,7%,?,0%,-10%,35%,-4%
CN(C)c1ccc(/C=C2\N=C(C(C)(C)C)OC2=O)cc1,?,45µM*,-5%,1%,32%,?
COc1ccccc1C(=O)N/C(=C/c1ccc(Br)cc1)C(=O)NCCCn1ccnc1,-37%,0%,-7%,-19%,26%,-7%
Cc1ccc(NC(=O)C23CCC(C)(C(=O)[C@H]2Br)C3(C)C)cc1 (stereo partly drawn),3%,4%,-4%,-15%,22%,-13%
C=CCN1C(=O)/C(=C/c2ccc(-c3ccc(F)cc3)o2)SC1=S,?,?,-16%,?,-20%,-11%
CCOc1ccc(C(=O)Nc2ccc(CN3CCOCC3)cc2)cc1Br,-36%,-10%[59 µM],-10%,?,-13%,30µM*
O=C(NC(Cc1ccccc1)c1nc2ccccc2[nH]1)C1CC(=O)N(c2ccc3c(c2)OCCO3)C1 (stereo not drawn),?,13µM*,1%,?,35%,3%
Cc1cc(C(=O)CSc2nnc(-c3ccccc3)n2Cc2ccc3c(c2)OCO3)c(C)n1C,-6%,28µM*,6%,-10%,29%,-4%
O=C(COc1ccc2oc(-c3ccco3)cc(=O)c2c1)N1CCCCC1,50µM*,?,-14%,-2%[11.4 µM],?,-21%
O=C(COC(=O)/C=C/c1ccccc1[N+](=O)[O-])NC1CCS(=O)(=O)C1 (stereo not drawn),-1%,15%,-7%,-10%,10%,-9%
CCOP(=O)(OCC)C(NC(=O)c1cccs1)C(F)(F)F (stereo not drawn),-12%,-31%,22%,-2%,-4%,-30%
